Measurements: the supplement of paper PMC6953052
Several values for one entry are separate records, joined by “and”; a condition that tells them apart may be missing. Equal entries are not always repeated. ± gives the standard deviation of the averaged measurements. Over roughly 1,700 compounds, “fraction of GFP-LC3-positive cells (≥5 vesicles/cell)” has its median near 0.43; the highest 2% begin near 0.81. The list comes from a sample in which the highest values are over-represented; it also holds similar structures and randomly drawn compounds.

The compounds below were run on CbCln3 Δex7/8/Δex7/8 GFP-LC3 cerebellar neuronal cells (assay: fraction of GFP-LC3-positive cells (≥5 vesicles/cell); higher = more autophagosome accumulation).
Summary of the method: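 Compound (~50 nL in DMSO) was pin-transferred in duplicate onto wild-type or mutant CbCln3 cerebellar cells stably expressing GFP-LC3, seeded at 2 × 10^3/well in 384-well plates, for 24 h at 33 °C. After fixation in 3.2% PFA, three fields per well were imaged at 10×. The value reported is the duplicate average of the fraction of cells meeting a vesicle-count threshold, with CellProfiler counting GFP-LC3 vesicles per cell and out-of-focus images excluded. Cells met the threshold at 5 or more vesicles.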

Row | Structure (SMILES) | fraction of GFP-LC3-positive cells
1 | Cl.c1ccc2c(c1)CCCC2C1=NCCN1 (configuration not stated) [Tetrahydrozoline hydrochloride] | 0.357
2 | CC(C)C[C@H](NC(=O)[C@H]1CCCN1C(=O)OCc1ccccc1)C(=O)NCC(=O)NO | 0.442
3 | CN(C)CCCn1cc(C2=C(c3c[nH]c4ccccc34)C(=O)NC2=O)c2ccccc21 | 0.583 and 0.599
4 | Cn1cc(C2=C(c3cn(CCCSC(=N)N)c4ccccc34)C(=O)NC2=O)c2ccccc21 | 0.854 ± 0.15
5 | CN(C)CCC=C1c2ccccc2C=Cc2ccccc21.Cl [Cyclobenzaprine hydrochloride] | 0.513
6 | CC[C@]1(O)C[C@@H]2CN(CCc3c([nH]c4ccccc34)[C@@](C(=O)OC)(c3cc4c(cc3OC)N(C)[C@H]3[C@@](O)(C(=O)OC)[C@H](OC(C)=O)[C@]5(CC)C=CCN6CC[C@]43[C@@H]65)C2)C1.O=S(=O)(O)O [vinblastine] | 0.848
7 | CC/C=C\C/C=C\C/C=C\CCCCCCCCCCCC(=O)O [Docosatrienoic acid (22:3 n-3)] | 0.541
8 | CC/C=C\C/C=C\C/C=C\CCCCCCCCCCCC(=O)O | 0.417
9 | CC/C=C\C/C=C\C/C=C\CCCCCCCCCCCC(=O)O [Docosatrienoic acid (22:3 N-3)] | 0.466
10 | CC[N+](C)(C)c1cccc(O)c1.[Cl-] [Edrophonium chloride] | 0.407
11 | CC(C)NNC(=O)c1ccncc1.O=P(O)(O)O [Iproniazide phosphate] | 0.489
12 | CNCCCN1c2ccccc2CCc2ccccc21.Cl [Desipramine hydrochloride] | 0.486
13 | CN(C)CCOC(C)(c1ccccc1)c1ccccn1.O=C(O)CCC(=O)O (configuration not stated) [Doxylamine succinate] | 0.314
14 | O=C(NCC1CCCCN1)c1cc(OCC(F)(F)F)ccc1OCC(F)(F)F (configuration not stated) | 0.524
15 | c1ccc2[nH]c(-c3cscn3)nc2c1 [Tiabendazole] | 0.326
16 | CC[C@H]1[C@@H]2C=C[C@@H]3[C@H]4C/C=C\C(=O)NCCC[C@@H]5NC(=O)C(=C5O)C(=O)CC[C@@H]4C[C@@H]3[C@H]2C[C@H]1C [Ikarugamyin] | 0.921
17 | CCCCCCCC/C=C\CCCCCCCC(=O)NCCc1ccc(O)c(O)c1 [Oleoyl dopamine] | 0.611
18 | CCCCC/C=C\C=C\C(O)CCCCCCCC(=O)O (racemic) | 0.29
19 | CCOC(=O)[C@H](CCc1ccccc1)N[C@@H](C)C(=O)N1CCC[C@H]1C(=O)O.O=C(O)/C=C\C(=O)O [Enalapril maleate] | 0.395
20 | CCCCC[C@H](O)/C=C/C=C/C=C/[C@H](O)C/C=C\CCCC(=O)O [8(R),15(S)-DiHETE all trans] | 0.298
21 | CC[N+](CC)(CC)CCC(O)(c1ccccc1)C1CCCCC1.[Cl-] (configuration not stated) [Tridihexethyl chloride] | 0.44
22 | CCCCCCCCCCCCCCCCOC[C@H](COP(=O)([O-])OCC[N+](C)(C)C)OC(=O)NC | 0.4228 ± 0.0025
23 | NC(=O)N/N=C/c1ccc([N+](=O)[O-])o1 [Nitrofural] | 0.493
24 | CCC1NC(=O)c2cc(S(N)(=O)=O)c(Cl)cc2N1 (configuration not stated) [Quinethazone] | 0.417

Row | Structure (SMILES) | fraction of GFP-LC3-positive cells
25 | CN(C)CCCSC(=N)N.Cl.Cl [Dimaprit dihydrochloride] | 0.45
26 | Nc1nc(=O)[nH]cc1F [Flucytosine] | 0.296
27 | Cl.Clc1ccccc1CN1CCc2sccc2C1 [Ticlopidine hydrochloride] | 0.403
28 | CN[C@H]1CC[C@@H](c2ccc(Cl)c(Cl)c2)c2ccccc21 [Sertraline] | 0.311
29 | Oc1ccc(-c2nc(-c3ccc(F)cc3)c(-c3ccncc3)[nH]2)cc1 | 0.524 and 0.566
30 | N=C(N)NCCC[C@H](NC(=O)[C@@H]1CCCN1C(=O)[C@H](N)Cc1ccccc1)C(=O)CCl | 0.502
31 | CC(=O)N[C@@H](CC(C)C)C(=O)N[C@@H](CC(C)C)C(=O)N[C@H](C=O)CCCNC(=N)N [Leupeptin] | 0.392
32 | CCCC[C@@H](C=O)NC(=O)[C@H](CC(C)C)NC(=O)[C@H](CC(C)C)NC(C)=O | 0.93
33 | CSCC[C@@H](C=O)NC(=O)[C@H](CC(C)C)NC(=O)[C@H](CC(C)C)NC(C)=O | 0.448
34 | CCOC(=O)/N=c1/c[n+](N2CCOCC2)[n-]o1 [Molsidomine] | 0.473
35 | CCC[C@@H]1C[C@@H](C(=O)N[C@@H]([C@H]2O[C@H](SC)[C@H](O)[C@@H](O)[C@@H]2O)[C@@H](C)O)N(C)C1.Cl [Lincomycin hydrochloride] | 0.505
36 | CS(=O)(=O)c1ccc([C@@H](O)[C@@H](CF)NC(=O)C(Cl)Cl)cc1 [Florfenicol] | 0.355
37 | CN(C)c1ccc(/C=C2\C(=O)Nc3ccccc32)cc1 | 0.441 and 0.394
38 | CC(C(=O)O)c1cccc(C(=O)c2ccccc2)c1 (configuration not stated) [Ketoprofen] | 0.499
39 | COC(=O)Nc1nc2cc(C(=O)c3cccs3)ccc2[nH]1 [nocodazole] | 0.612
40 | CC(C(=O)O)c1ccc(C(=O)c2cccs2)cc1 (configuration not stated) [Suprofen] | 0.46
41 | O=C(O)c1ccc2nc(-c3ccccc3)c(-c3ccccc3)nc2c1 | 0.507
42 | COC(=O)Nc1nc2cc(C(=O)c3ccccc3)ccc2[nH]1 [Mebendazole] | 0.9
43 | COC(=O)Nc1nc2cc(C(=O)c3cccs3)ccc2[nH]1 [Nocodazole] | 0.916
44 | Cc1cc(C2CCCCC2)n(O)c(=O)c1.NCCO [Ciclopirox ethanolamine] | 0.809
45 | Cc1cc(=O)n(-c2ccccc2)n1C [Antipyrine] | 0.36
46 | CC(C)COCC(CN(Cc1ccccc1)c1ccccc1)N1CCCC1 (configuration not stated) | 0.621
47 | CCCCC[C@H](O)/C=C/C=C\C/C=C\C/C=C\CCCC(=O)O | 0.405 ± 0.089
